# Bioassay records from PubChem BioAssay.
# The entries come from a sample that favours hits as a whole.
# FECH block: human FECH heme synthesis enzyme inhibition; AID 1671448; purified FECH, Ni-mesoporphyrin absorbance 550 nm; P22830; calls only at 10 µM (by protocol); 20,000 compounds, 3.3% hits;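 active means enzyme reaction rate more than 3 SD below the solvent-only control wells on the same plate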;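 further: lower slope than DMSO wells means FECH inhibition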
# Target sequence (P22830 whole entry, looked up): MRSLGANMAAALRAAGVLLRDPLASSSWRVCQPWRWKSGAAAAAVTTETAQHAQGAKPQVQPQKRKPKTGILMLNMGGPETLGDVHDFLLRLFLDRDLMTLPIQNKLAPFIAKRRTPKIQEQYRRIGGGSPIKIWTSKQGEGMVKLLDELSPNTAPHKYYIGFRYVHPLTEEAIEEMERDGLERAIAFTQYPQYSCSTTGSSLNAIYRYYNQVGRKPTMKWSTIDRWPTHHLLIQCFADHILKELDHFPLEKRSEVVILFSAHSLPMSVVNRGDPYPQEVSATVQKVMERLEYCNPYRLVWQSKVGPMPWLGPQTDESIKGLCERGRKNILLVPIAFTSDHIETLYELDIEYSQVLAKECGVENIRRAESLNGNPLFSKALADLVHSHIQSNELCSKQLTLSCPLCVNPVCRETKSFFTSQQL
# Starred values were filed as active, the others as inactive; i = inactive; + = active, no number.
SMILES,FECH block
CC(C)CCNC(=O)c1nc[nH]c1C(=O)NCC1CC1,i
Cc1cc(N(C)C)nc(N2CCN(S(=O)(=O)c3cc(C(C)C)ccc3C)CC2)n1,i
COc1ccc(Cn2c(CNS(=O)(=O)c3ccc(Cl)cc3)nc3cccnc32)cc1,i
Cc1ccccc1NC(=O)N1CCC(n2cnc3cccnc32)CC1,i
COc1ccccc1-n1nc(C(C)C)nc1Cc1cc(C)no1,i
COc1ccc(-c2cc(C(=O)Nc3ccc(C)cc3C)[nH]n2)cc1S(N)(=O)=O,i
Cc1oc(-c2ccc(OC(C)C)cc2)nc1CSc1nc(-c2ccc(Cl)cc2)cc(=O)[nH]1,i
O=S1(=O)CCC(Cc2nc(CCc3ccccc3)nn2-c2ccccn2)C1 (stereo unspecified),i
Cc1ccc2c(c1)-c1c(cnn1CC(=O)NCCc1ccc(S(N)(=O)=O)cc1)CO2,i
CN1CCC2(CC1)CN(C(=O)CCN(C)S(C)(=O)=O)CCCN2C,i
CCc1ccc2c(c1)-c1ccccc1S(=O)(=O)N2CC(=O)Nc1ccccc1OC,i
Cc1ccc(Nc2c(-c3ccc4c(c3)CCCC4)c(=O)c2=O)cc1Cl,i
COc1ccc(-c2cc(N3CCN(C(=O)Nc4ccc5c(c4)OCCO5)CC3)ncn2)cc1,i
NS(=O)(=O)c1ccc(NC(=O)c2cc(-c3ccccc3)on2)cc1,i
CCn1c(=O)n(Cc2ccncc2)c(=O)c2cnc(-c3ccc(OC)cc3)nc21,+
O=C(NC1CC1)c1nc[nH]c1C(=O)NCC1CCCCC1,i
COc1ccc(N2CC(NC(=O)c3ccc(F)cc3)CC2=O)cc1 (stereo unspecified),i
CCc1c(C)nn(CCNC(=O)c2cnn3ccn(C)c23)c1C,i
O=S(=O)(NCc1ccccc1)N1CCCC(OCc2ccccn2)C1 (stereo unspecified),i
CCc1c(C)nc2ncnn2c1Sc1ccccc1NC(=O)c1ccc(F)cc1,+
CCCc1c(C)nc2ncnn2c1Sc1ccccc1NC(=O)c1ccccc1,+
Cc1nnc(SCCCNC(=O)c2cc(C(C)C)[nH]n2)s1,i
Cn1c(=O)n(C)c2cc(CNC(=O)c3n[nH]c4c3CCC4)ccc21,i
CCOc1ccc(-c2nc(CSc3nc(C)c(Cc4ccccc4)c(=O)[nH]3)c(C)o2)cc1,i
CCOc1ccccc1NC(=O)CN1CCCN(Cc2cccc(C)c2)S1(=O)=O,+
SMILES,FECH block
COc1ccc(NC(=O)CN2CCN(Cc3ccc(C)cc3)S2(=O)=O)cc1,i
Cc1nc2nc(-c3ccccc3)nn2c(Sc2ccccc2NC(=O)c2ccccc2)c1C,i
Cc1cccc(-c2noc(CN(C)Cc3cn[nH]c3-c3ccc(F)cc3)n2)c1,i
COCCNC(=O)C1(C)Cn2c(cc3ccsc32)C(=O)N1Cc1ccccc1F (stereo unspecified),i
Cc1cccc(-n2cc(-c3ccn(CC(=O)Nc4ccnn4C)n3)cn2)c1,i
Cc1c(CN2CCc3c([nH]c4ccccc34)C2C(C)C)c(=O)n(-c2ccccc2)n1C (stereo unspecified),i
CCN1C(SCC(=O)N2CCN(c3ccccc3F)CC2)=NS(=O)(=O)c2ccccc21,i
CCn1c(=O)n(CC(=O)c2c(C)n(C)c3ccccc23)c(=O)c2cnc(-c3ccc(Cl)cc3)nc21,i
Cc1cccc(CN2CCCN(CC(=O)Nc3cc(C)cc(C)c3)S2(=O)=O)c1,+
Cc1ccc(C)c(NS(=O)(=O)c2cc(N3C(=O)CCS3(=O)=O)ccc2C)c1,i
CN1C[C@@H](N)C[C@H]1C(=O)N1CCOc2c(O)cc(-c3cccnc3)cc2C1,i
CN(Cc1ccc(C(=O)Nc2ccc3c(c2)ncn3C)cc1)Cc1cnccn1,i
Cc1cccc(NC(=O)CN2C(=O)CC(c3ccccc3)=Nc3ccccc32)c1C,i
CCCc1c(C)nc2ncnn2c1Sc1ccc(NC(=O)Nc2cccc(OC)c2)cc1,+
Cc1ccc(NCc2nc3nc(C(C)C)cc(=O)n3[nH]2)cc1Cl,+
COc1cccc(NC(=O)N2CCC(n3cnc4cccnc43)CC2)c1,+
CC(C)n1cnc2nc(CSc3ccccc3NC(=O)c3ccc(F)c(Cl)c3)cc(=O)n21,i
CC(C)(C)c1ccc(-c2nc3nc(CNc4ccc(F)cc4)cc(=O)n3[nH]2)cc1,+
CC(=O)N1c2ccc(S(=O)(=O)N3CCOCC3)cc2CC1C(=O)NCCN1CCCC1 (stereo unspecified),+
CCc1c(C)nc2ncnn2c1Sc1ccc(NC(=O)Nc2cc(C)ccc2OC)cc1,i
Cc1cccc(NCc2nc3nc4c(c(=O)n3[nH]2)CCC4)c1C,+
O=C(CN1CCCN(Cc2cccc(F)c2)S1(=O)=O)Nc1ccc(F)c(Cl)c1,i
O=C(C1CCCO1)N1CCC(NCc2ccc3sccc3c2)CC1 (stereo unspecified),i
O=C(NC1CCC(n2cnnc2)CC1)c1ccc2cccnc2n1 (stereo unspecified),i
CCc1cc(Sc2ccc(NC(=O)c3c(-c4ccccc4Cl)noc3C)cc2)n2ncnc2n1,i
SMILES,FECH block
Cn1nnnc1SCCNC(=O)c1cnn2ccn(C)c12,i
COc1ccc(OC)c(NS(=O)(=O)c2cc(N3C(=O)CCS3(=O)=O)ccc2OC)c1,i
Cc1ccc(S(=O)(=O)N(Cc2nc3nc(C)cc(C)n3n2)c2ccc(Cl)cc2)cc1,+
CCN(CC)CCNc1nc(Nc2ccc(C)cc2)c2cnn(-c3ccccc3)c2n1,i
CCCc1cc(=O)n2[nH]c(CNc3cccc(C)c3)nc2n1,+
CCOc1ccc(Nc2nc(N(C)C)nc3c2cnn3-c2ccccc2)cc1,i
Cc1ccc(C2=CC(c3ccccc3Cl)n3nc(NC(=O)CC(C)C)nc3N2)cc1 (stereo unspecified),+
COc1ccc(CNc2nc3nc(CN4CCN(c5ccc(F)cc5)CC4)cc(=O)n3[nH]2)cc1,i
CCCC(=O)Nc1nc2n(n1)C(c1ccccc1Cl)C=C(c1ccc(Cl)cc1)N2 (stereo unspecified),+
CCc1c(C)nc2ncnn2c1Sc1ccc(NC(=O)Nc2cc(OC)ccc2OC)cc1,i
Cc1cc(F)ccc1Nc1c(-c2ccc3c(c2)CCCC3)c(=O)c1=O,i
Cc1cc(N(C)C)nc(Nc2ccc(NC(=O)c3ccc(I)cc3)cc2)n1,i
Cc1ccccc1-c1nc2nc(CNc3cccc(C)c3C)cc(=O)n2[nH]1,i
CCCc1cc(=O)n2[nH]c(CNc3cccc(Cl)c3)nc2n1,+
O=c1cc(CNc2ccccc2F)nc2nc(NCc3ccc(F)cc3)[nH]n12,i
COc1cccc(C(=O)C2CCCN(C(=O)c3cccc(F)c3OC)C2)c1 (stereo unspecified),i
O=c1c2c(nc3nc(CNc4ccccc4Cl)[nH]n13)CCC2,i
CCCc1cnc(C)nc1-c1cccc(NC(C)=O)c1,+
CC(C)Cc1cc(CNc2ncnc3sc4c(c23)CCNC4)no1,i
CCN1C(SCC(=O)Nc2cc(Cl)c(OC)cc2OC)=NS(=O)(=O)c2ccccc21,i
Clc1cccc(Nc2nc(NCc3ccco3)nc3c2cnn3-c2ccccc2)c1,i
COc1ccccc1C(=O)NCC1CCN(C2CCCCCC2)C1 (stereo unspecified),i
CCCc1c(C)nc2ncnn2c1Sc1ccccc1NC(=O)c1cccc(Cl)c1,i
Cc1ccc(C(CNC(=O)c2cccc3ccnn23)N2CCOCC2)o1 (stereo unspecified),i
Cc1cc(C2CCC2)nc(NCC(c2ccccn2)N2CCOCC2)n1 (stereo unspecified),i
CCc1cc(CN(C)c2ncc(F)c(N3CCOCC3)n2)on1,i
Cc1ccccc1S(=O)(=O)N1CCC(n2c(-c3ccccc3)nc3cccnc32)CC1,i
O=C(CN1CCCN(Cc2ccc(Cl)cc2)S1(=O)=O)Nc1ccc(F)c(Cl)c1,i
COc1ccc(Nc2cc(C)nc(Nc3ccc(NC(=O)c4cc(Cl)ccc4OC)cc3)n2)cc1,i
CC1CCCCN1C(=O)CSCc1nc(-c2ccc(Cl)cc2)no1 (stereo unspecified),i
